# Data reported in PubChem BioAssay (NCATS).
# Results filed as inconclusive are left out. Unmarked numbers belong to inactive results. Calls come from the whole dose curve; as a rule, active = well fitted curve in either direction with a large enough effect (not every such curve was filed as active); inconclusive = small, poorly fitted or top-dose-only effect, or another doubt; inactive = flat fitted curve, though single readings scatter.
# Test: Stat Signaling Pathway (AID 446);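 note: ME-180 cervical cancer cells given 40 pM IL-6 alongside compound; SIE-controlled beta-lactamase reporter measured as 460/530 nm FRET emission ratio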
# Conditions: ME-180 SIE beta-lactamase reporter, IL-6 stimulated, 5 h; at 17.2 µM (top of the series) unless noted
# Method in brief: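 Screening format detects activators and inhibitors alike: ME-180 SIE-bla cells stimulated at 40 pM IL-6 for 5 hrs with compound, then dual-emission beta-lactamase read at 405 nm excitation.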
# % is set by controls: 0 for no effect and ±100 for the full control effect.
row,SMILES,"activity, negative = inhibition [%]"
1,Cc1cc(=O)n2[nH]cnc2n1,13.7
2,CCCCCSc1nc(C)c(CC(=O)O)c(=O)[nH]1,12.4
3,O=C(NC1CCS(=O)(=O)C1)N1CCCCC1 (centres undefined),9
4,O=C(Cc1cscn1)c1ccc(O)cc1O,12.7
5,CC1(c2cnc(Nc3ccccc3)s2)CCC(=O)O1 (centres undefined),22.3
6,CCCc1cc(=O)oc2c(CN3CCCC3)c(O)ccc12,2.68
7,c1ccc(-c2nc(NCC3CCCO3)c3ccccc3n2)nc1 (centres undefined),-6.67
8,Cn1ncc(N=Cc2ccccc2O)c1C(=O)Nc1ccccc1,0.0885
9,Cc1sc(-n2c(C)ccc2C)c(C#N)c1C,0.959
10,Fc1ccc(C2C3=C(Nc4ncnn42)c2ccccc2OC3c2ccncc2)cc1 (centres undefined),-12.3
11,COc1ccc(C2/C(=C(/O)c3cnn(-c4ccccc4)c3C)C(=O)C(=O)N2CCN(C)C)cc1OC (centres undefined),-4.43
12,O=C(O)CCCC(=O)N1CCN(C(c2ccccc2)c2ccccc2)CC1,0.344
13,CCOC(=O)C1=C(C)N=C2SC(C)C(=O)N2C1c1cccc(F)c1 (centres undefined),1.84
14,COc1cccc(C2=CC(c3ccccc3)n3nnnc3N2)c1 (centres undefined),-10.3
15,CN(C)CCCN(CCCNC(=O)/C=N/O)Cc1ccccc1,17.4
16,O=C(O)c1ccnc(C(=O)O)c1,10.5
17,CN1CCc2c(C#N)c(N3CCCCC3)nc(N3CCOCC3)c2C1,10.9
18,CC(=O)OCC(=O)[C@@]1(O)CC[C@H]2[C@@H]3CCC4=CC(=O)C=C[C@]4(C)[C@@]3(Cl)[C@@H](Cl)C[C@@]21C,-0.258
19,CCOc1ccc(C2C(C(=O)c3ccc(C)o3)=C(O)C(=O)N2CCN2CCOCC2)cc1OC (centres undefined),0.944
20,CCCOc1ccc(-c2nnc(N)s2)cc1,5.95

row,SMILES,"activity, negative = inhibition [%]"
1,Cn1cc(Cl)nc1C(O)c1ccccc1 (centres undefined),6.92
2,Cc1cc(C)nc(N(C#N)CC(=O)N(c2ccccc2)C(C)C)n1,7.49
3,CCCC(=O)N1CCN(c2nc(CC(C)C)c3c(c2C#N)CCC3)CC1,-1.27
4,COCCNC(=O)C(C#N)c1nc2ccccc2nc1N1CCN(Cc2ccc3c(c2)OCO3)CC1 (centres undefined),4.46
5,CC1(C)Cc2nc(N)c(C(=O)NCCO)cc2CO1,9.02
6,COC(=O)c1ccccc1OCc1cccc(C)n1,-5.73
7,Cc1cccc(C)c1N1C(=O)C2ON(c3ccccc3)C(c3ccncc3)C2C1=O (centres undefined),-5.83
8,CC(=O)/C=C(\C)NCCNc1c(F)c(F)c(CO)c(F)c1F,-2.87
9,CCOC(=O)C1=C(C)OC(N)=C(C#N)C1c1cc2ccccc2nc1N1CCCCC1 (centres undefined),13.8
10,O=C(c1nsnc1-c1ccccc1O)N1CCCCC1,-2.4
11,Cc1ccc2[nH]c3c(c2c1)CN(C(=O)CN1CCN(c2ccccn2)CC1)CC3,-12.2
12,CCC(=O)Nc1ccc(-c2nnc(-c3ccccc3)o2)cc1,-0.000551
13,CCn1nnc(C(=O)O)c1C(=O)O,1.11
14,COc1ccc(C(=O)Cn2c(N3CCCCC3)nc3c2c(=O)n(C)c(=O)n3C)cc1OC,-0.755
15,CCOC(=O)C(Oc1ccc(=O)[nH]n1)C(C)=O (centres undefined),2.15
16,Cc1ccc(/C=c2\sc3n(c2=O)CN(c2ccc(Br)cc2)CN=3)o1,0.614
17,COc1ccc(-c2nc3n(n2)C(=O)CC(c2ccco2)S3)cc1 (centres undefined),-11.3
18,CC(=O)c1c(C)c2c(n1CCN(C)C)CCCC2,9.43
19,CC(C)CC(C(=O)O)C(C)CC(=O)Nc1ccn(-c2ccccc2)n1 (centres undefined),7.28
